# From PubChem BioAssay (Tox21)
# Values joined by “and” are separate entries in the source; they are usually repeats but may differ in a detail not shown here. Equal values may be shown once. Active and inactive are the calls of the source. A call without a number means that no potency is given here. Unless noted, calls come from the whole dose curve; as a rule, active = well fitted curve in the direction sought with a large enough effect in the repeat runs; inconclusive = weak or mixed curves; inactive = no such curve, though single readings can be large; an effect the other way counts as inactive or inconclusive.
# How the values were obtained:
# [1] = qHTS assay to identify small molecule antagonists of the thyroid receptor (TR) signaling pathway - cell viability counter screen (AID 743064); note: nearly all actives have a fitted effect of over 50% in size; note: potency is the fitted concentration of half-maximal effect
# Summary of the method: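 CellTiter-Fluor readout, 30 min at 37 °C/5% CO2, following 23.5 h incubation of GH3.TRE-Luc cells with test compound and 1 nM T3 (final).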
# [2] = qHTS assay to identify small molecule antagonists of the thyroid receptor (TR) signaling pathway (AID 743065); note: nearly all actives have a fitted effect of over 55% in size; note: potency is the fitted concentration of half-maximal effect
# Summary of the method: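 GH3.TRE-Luc rat pituitary cells (two TREs driving luciferase) were dosed with compound, then stimulated with 1 nM T3 (final) for 23.5 h at 37 C. ONE-Glo luminescence was the read-out, with CellTiter-Fluor fluorescence as the cytotoxicity counter-screen.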
# [3] = test system: thyroid hormone receptor (rat, GH3 cells); experiment: qHTS assay to identify small molecule agonists of the thyroid receptor (TR) signaling pathway (AID 743066; calls by dose curve)
# [4] = target: Estrogen receptor (Homo sapiens) (UniProt P03372); experiment: qHTS assay to identify small molecule antagonists of the estrogen receptor alpha (ER-alpha) signaling pathway (AID 743069; active = well fitted curve in the direction sought with a large enough effect in the signal ratio in the repeat runs, not every such curve was filed as active; inconclusive = weak or mixed curves, or effect the other way; inactive = no such curve, though single readings can be large or run the other way; the % refers to the signal ratio)
# Summary of the method: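 Reporter cells (ER-alpha-bla, HEK293 background) are conditioned overnight in stripped-serum medium (2% charcoal-stripped FBS). Compound and 17beta-estradiol exposure runs 18 hr at 37C, 5% CO2.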
# [5] = qHTS assay to identify small molecule antagonists of the estrogen receptor alpha (ER-alpha) signaling pathway - cell viability counter screen (AID 743074; calls by dose curve;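 note: HEK293 cells carrying ER-alpha-UAS-bla reporter stimulated with 17beta-estradiol; nearly all actives have a fitted effect of over 45% in size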)
# [6] = target: Estrogen receptor (Homo sapiens) (UniProt P03372); experiment: qHTS assay to identify small molecule agonists of the estrogen receptor alpha (ER-alpha) signaling pathway (AID 743075; calls by dose curve;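 note: HEK293 GripTite cells with ER-alpha and UAS-driven beta-lactamase reporter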; note: potency is the fitted concentration of half-maximal effect)
# [7] = target: Estrogen receptor (Homo sapiens) (UniProt P03372); experiment: qHTS assay to identify small molecule agonists of the estrogen receptor alpha (ER-alpha) signaling pathway using the BG1 cell line (AID 743079); note: nearly all actives have a fitted effect of over 20% in size; note: potency is the fitted concentration of half-maximal effect
# [8] = qHTS assay to identify small molecule antagonists of the estrogen receptor alpha (ER-alpha) signaling pathway using the BG1 cell line (AID 743080; calls by dose curve;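 note: BG1 cells stimulated with 17beta-estradiol alongside compound; nearly all actives have a fitted effect of over 25% in size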; note: potency is the fitted concentration of half-maximal effect)
# Summary of the method: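 BG1-Luc-4E2 cells (endogenous full-length ER-alpha, stable 4×ERE-luciferase) were starved 5 days in phenol-red-free medium with 10% charcoal-stripped FBS, plated 24 h, then given compound plus 17beta-estradiol for 21.5 h at 37 C; ONE-Glo luminescence read after 30 min.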
# [9] = qHTS assay to identify small molecule antagonists of the estrogen receptor alpha (ER-alpha) signaling pathway using the BG1 cell line - cell viability counter screen (AID 743081);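 note: compound given together with 17beta-estradiol as the ER stimulus; series mostly up to about 70 µM; nearly all actives have a fitted effect of over 45% in size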
# [10] = target: Aromatase (Homo sapiens) (UniProt P11511); experiment: qHTS assay to identify aromatase inhibitors (AID 743083); note: series mostly up to about 70 µM; nearly all actives have a fitted effect of over 55% in size
# [11] = qHTS assay to identify aromatase inhibitors - cell viability counter screen (AID 743084);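 note: cells stimulated with testosterone during compound exposure; nearly all actives have a fitted effect of over 55% in size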; note: potency is the fitted concentration of half-maximal effect
# [12] = target: Aryl hydrocarbon receptor (Homo sapiens) (UniProt P35869); experiment: qHTS assay to identify small molecule that activate the aryl hydrocarbon receptor (AhR) signaling pathway (AID 743085); note: nearly all actives have a fitted effect of over 15% in size; note: potency is the fitted concentration of half-maximal effect;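 for activation: HG2L7.5c1 human HepG2 liver cells with stably integrated DRE-driven firefly reporter; series mostly up to about 70 µM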
# Summary of the method: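 Stably transfected human liver carcinoma cells (HG2L7.5c1; 20 DRE-firefly luciferase) were incubated 5 h, dosed, and kept 24 h at 37C. Agonism was scored from increased luciferase luminescence.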
# [13] = qHTS assay to identify small molecule that activate the aryl hydrocarbon receptor (AhR) signaling pathway - cell viability counter screen (AID 743086); note: nearly all actives have a fitted effect of over 45% in size; note: potency is the fitted concentration of half-maximal effect
# Summary of the method: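 HepG2-AhR-luc (HG2L7.5c1) cells, 4000/well, treated 24 h at 37 C with compound; viability measured as CellTiter-Fluor fluorescence after 30 min in the same wells as the luciferase read.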
# [14] = qHTS assay to identify small molecule antagonists of the peroxisome proliferator-activated receptor gamma (PPARg) signaling pathway - cell viability counter screen (AID 743194); details: Potency: co-treated with 50 nM rosiglitazone; note: nearly all actives have a fitted effect of over 55% in size
# Summary of the method: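 Cytotoxicity counter screen in PPARg-bla HEK293H cells, same wells as reporter assay. Compounds plus 50 nM rosiglitazone (final) for 17 h at 37 C, then viability read by CellTiter-Glo luminescence.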
# [15] = qHTS assay for small molecule agonists of the antioxidant response element (ARE) signaling pathway - cell viability counter screen (AID 743203; calls by dose curve; note: nearly all actives have a fitted effect of over 55% in size)
# Summary of the method: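 Compounds in DMSO were pinned onto ARE-bla HepG2 cells plated 5 hrs earlier at 2,000 cells/well. Sixteen hours later at 37C/5% CO2, CellTiter-Glo was added and luminescence measured after 30 min at room temperature.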
# [16] = qHTS assay for small molecule activators of the heat shock response signaling pathway - cell viability counter screen (AID 743209); note: nearly all actives have a fitted effect of over 50% in size
# Summary of the method: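 Counter screen for cytotoxicity in HeLa HSE-bla reporter cells. Treatment was 5 h at 37 C; viability was detected by luminescent ATP assay (CellTiter-Glo) in the same wells as the beta-lactamase read.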
# [17] = qHTS assay for small molecule activators of the heat shock response signaling pathway (AID 743210; active = well fitted activation curve with a large enough effect in the signal ratio in the repeat runs, with a control signal flat, not every such curve was filed as active; inconclusive = weak or mixed curves; the % refers to the signal ratio;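 note: HeLa cells with beta-lactamase reporter driven by heat shock elements; series mostly up to about 63 µM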)
# Summary of the method: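 Quantitative high-throughput format using an engineered HeLa line in which heat shock response elements drive beta-lactamase; after 5 h with compound, cells received a B/G FRET substrate and fluorescence was read.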
# [18] = target: Peroxisome proliferator-activated receptor gamma (Homo sapiens) (UniProt P37231); experiment: qHTS assay to identify small molecule agonists of the peroxisome proliferator-activated receptor gamma (PPARg) signaling pathway (AID 743094; active = well fitted activation curve with a large enough effect in the signal ratio in the repeat runs, not every such curve was filed as active; inconclusive = weak or mixed curves, or effect the other way; inactive = no such curve, though single readings can be large or run the other way; the % refers to the signal ratio)
# Summary of the method: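 Following 5 h plating at 37C, PPARg-bla HEK293H cells receive compound or DMSO for 17 h; fluorescence intensity is recorded after LiveBLAzer B/G loading for 1 h at room temperature.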
# [19] = qHTS assay for small molecule agonists of the antioxidant response element (ARE) signaling pathway (AID 743202; active = well fitted activation curve with a large enough effect in the signal ratio in the repeat runs, not every such curve was filed as active; inconclusive = weak or mixed curves, or effect the other way; inactive = no such curve, though single readings can be large or run the other way; the % refers to the signal ratio)
# Summary of the method: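 Agonist mode reporter screen: HepG2 cells with ARE-controlled beta-lactamase are incubated with test compounds for 16 h at 37 C, and beta-lactamase activity is measured as fluorescence of cleaved B/G FRET substrate.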
# [20] = target: Peroxisome proliferator-activated receptor gamma (Homo sapiens) (UniProt P37231); experiment: qHTS assay to identify small molecule antagonists of the peroxisome proliferator-activated receptor gamma (PPARg) signaling pathway (AID 743191; calls by dose curve; note: series mostly up to about 63 µM; nearly all actives have a fitted effect of over 30% in size)
# Summary of the method: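 GeneBLAzer PPARg UAS-bla HEK293H cells, 5 h post-plating, exposed to compounds 17 h at 37C. LiveBLAzer B/G FRET substrate added for 1 h at room temperature; beta-lactamase reporter read by fluorescence intensity.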
# Aromatase (Homo sapiens), sequence (P11511 whole entry, looked up): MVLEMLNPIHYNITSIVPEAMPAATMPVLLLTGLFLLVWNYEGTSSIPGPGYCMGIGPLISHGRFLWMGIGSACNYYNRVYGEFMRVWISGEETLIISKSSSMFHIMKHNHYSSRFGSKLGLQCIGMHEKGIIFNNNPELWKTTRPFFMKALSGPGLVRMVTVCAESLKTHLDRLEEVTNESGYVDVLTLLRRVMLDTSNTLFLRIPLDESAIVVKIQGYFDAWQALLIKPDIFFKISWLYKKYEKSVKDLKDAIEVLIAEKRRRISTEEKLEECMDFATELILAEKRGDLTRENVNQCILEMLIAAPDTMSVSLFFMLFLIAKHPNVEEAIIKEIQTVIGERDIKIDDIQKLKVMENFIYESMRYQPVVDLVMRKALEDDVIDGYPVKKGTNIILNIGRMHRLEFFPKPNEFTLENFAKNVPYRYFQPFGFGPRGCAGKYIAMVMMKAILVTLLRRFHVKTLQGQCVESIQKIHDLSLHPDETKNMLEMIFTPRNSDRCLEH
# Estrogen receptor (Homo sapiens), sequence (P03372 whole entry, looked up): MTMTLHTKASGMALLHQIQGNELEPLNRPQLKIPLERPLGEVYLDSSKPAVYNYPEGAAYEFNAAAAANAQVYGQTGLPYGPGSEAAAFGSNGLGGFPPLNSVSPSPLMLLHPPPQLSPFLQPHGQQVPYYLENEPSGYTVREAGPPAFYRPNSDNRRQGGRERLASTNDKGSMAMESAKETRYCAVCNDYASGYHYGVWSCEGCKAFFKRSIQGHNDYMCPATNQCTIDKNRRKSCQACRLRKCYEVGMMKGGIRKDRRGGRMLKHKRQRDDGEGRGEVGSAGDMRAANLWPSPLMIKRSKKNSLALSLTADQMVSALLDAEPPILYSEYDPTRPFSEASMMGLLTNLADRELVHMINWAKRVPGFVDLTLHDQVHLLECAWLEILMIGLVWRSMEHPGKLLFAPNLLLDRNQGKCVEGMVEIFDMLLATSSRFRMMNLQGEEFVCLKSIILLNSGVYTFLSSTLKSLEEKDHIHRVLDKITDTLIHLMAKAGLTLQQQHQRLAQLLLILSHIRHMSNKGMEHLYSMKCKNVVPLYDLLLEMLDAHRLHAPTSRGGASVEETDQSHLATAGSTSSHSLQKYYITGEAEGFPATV
# Peroxisome proliferator-activated receptor gamma (Homo sapiens), sequence (P37231 whole entry, looked up): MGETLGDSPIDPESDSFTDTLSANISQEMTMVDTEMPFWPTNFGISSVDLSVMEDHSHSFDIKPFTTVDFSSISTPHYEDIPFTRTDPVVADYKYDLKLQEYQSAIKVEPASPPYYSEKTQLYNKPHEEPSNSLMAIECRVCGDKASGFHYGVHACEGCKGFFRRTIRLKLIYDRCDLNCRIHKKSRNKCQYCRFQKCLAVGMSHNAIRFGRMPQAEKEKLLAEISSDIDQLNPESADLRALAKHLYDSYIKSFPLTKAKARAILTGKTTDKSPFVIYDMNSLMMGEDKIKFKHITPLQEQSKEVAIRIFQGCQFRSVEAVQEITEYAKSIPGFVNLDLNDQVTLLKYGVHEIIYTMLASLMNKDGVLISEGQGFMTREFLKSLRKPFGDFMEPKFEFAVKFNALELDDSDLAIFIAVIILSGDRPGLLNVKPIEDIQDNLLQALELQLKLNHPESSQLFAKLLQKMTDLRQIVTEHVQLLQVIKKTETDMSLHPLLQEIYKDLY
# Aryl hydrocarbon receptor (Homo sapiens), sequence (P35869 whole entry, looked up): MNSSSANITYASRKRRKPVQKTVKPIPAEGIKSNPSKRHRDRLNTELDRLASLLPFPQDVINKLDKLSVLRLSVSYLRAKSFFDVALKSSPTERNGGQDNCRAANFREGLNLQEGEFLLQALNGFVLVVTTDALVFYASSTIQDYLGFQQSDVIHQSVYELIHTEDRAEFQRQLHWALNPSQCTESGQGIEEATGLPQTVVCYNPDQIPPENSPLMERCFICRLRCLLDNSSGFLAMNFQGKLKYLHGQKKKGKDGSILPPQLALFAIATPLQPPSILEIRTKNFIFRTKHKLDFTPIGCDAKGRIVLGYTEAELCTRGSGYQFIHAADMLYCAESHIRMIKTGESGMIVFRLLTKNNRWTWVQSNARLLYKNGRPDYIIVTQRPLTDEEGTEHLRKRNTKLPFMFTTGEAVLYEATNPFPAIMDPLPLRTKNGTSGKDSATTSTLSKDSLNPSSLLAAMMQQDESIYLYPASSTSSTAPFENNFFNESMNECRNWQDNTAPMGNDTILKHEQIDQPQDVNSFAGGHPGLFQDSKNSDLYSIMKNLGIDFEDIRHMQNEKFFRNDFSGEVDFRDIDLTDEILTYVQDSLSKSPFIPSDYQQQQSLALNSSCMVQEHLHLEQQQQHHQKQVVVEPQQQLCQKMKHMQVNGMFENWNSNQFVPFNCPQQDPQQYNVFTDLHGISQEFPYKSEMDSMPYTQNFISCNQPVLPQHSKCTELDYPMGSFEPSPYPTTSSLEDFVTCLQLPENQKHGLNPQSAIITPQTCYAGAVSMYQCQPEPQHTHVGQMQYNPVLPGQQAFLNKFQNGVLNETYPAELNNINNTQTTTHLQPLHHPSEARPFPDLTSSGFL
Compound,Potency [1],Potency [2],Potency [3],Potency [4],Potency [5],Potency [6],Potency [7],Potency [8],Potency [9],Potency [10],Potency [11],Potency [12],Potency [13],Potency [14],Potency [15],Potency [16],Potency [17],Potency [18],Potency [19],Potency [20]
C=CCc1ccccc1O,inactive,inactive,inactive,inactive,inactive,inactive,inactive,inactive,inactive,inactive,inactive,inactive,inactive,inactive,inactive,inactive,inactive,,,
O=C([O-])c1ccccn1.O=C([O-])c1ccccn1.O=C([O-])c1ccccn1.[Cr+3],inactive,inactive,inactive,inactive,inactive,inactive,inactive,inactive,inactive,inactive,inactive,,inactive,inactive,inactive,inactive,inactive,inactive,inactive,
CN1CC[C@]23c4c5ccc(O)c4O[C@H]2[C@@H](O)CC[C@H]3[C@H]1C5,inactive,inactive,inactive,inactive,inactive,inactive,inactive,inactive,inactive,inactive,inactive,inactive,inactive,inactive,inactive,inactive,,inactive,inactive,
Clc1ccccc1,inactive,inactive,inactive,inactive,inactive,inactive,inactive,inactive,inactive,inactive,inactive,inactive,inactive,inactive,inactive,inactive,inactive,inactive,inactive,
CCOP(=S)(S)OCC,inactive,inactive,inactive,inactive,inactive,inactive,inactive,inactive,inactive,inactive,inactive,inactive,inactive,inactive,inactive,inactive,inactive,inactive,inactive,
C=CCOC(=O)C(C)(C)OC(=O)c1cc(-n2c(=O)cc(C(F)(F)F)n(C)c2=O)ccc1Cl,inactive,inactive,inactive,inactive,inactive,inactive,inactive,26.8 µM (active),inactive,inactive,inactive,inactive,inactive,inactive,inactive,inactive,inactive,inactive,,
CC(C)c1ccc(OP(=O)(Oc2ccc(C(C)C)cc2)Oc2ccc(C(C)C)cc2)cc1,54.9 µM (active) and 68.6 µM (active) and 30.6 µM (active),54.9 µM (active) and 54.5 µM (active) and 30.6 µM (active),inactive,inactive,inactive,inactive,2.75 µM (active) and 6.85 µM (active),inactive,inactive,inactive,inactive,inactive,inactive,inactive,inactive,inactive,inactive,inactive,inactive,
SCc1ccccc1,inactive,inactive,inactive,inactive,inactive,inactive,62.9 µM (active),inactive,inactive,inactive,inactive,inactive,inactive,inactive,inactive,inactive,inactive,inactive,inactive,
CCNC(=O)NC(=O)/C(C#N)=N/OC,inactive,inactive,inactive,inactive,inactive,inactive,inactive,inactive,inactive,inactive,inactive,inactive,inactive,,inactive,inactive,inactive,inactive,inactive,inactive
CC(C)(C)N(NC(=O)c1ccc(Cl)cc1)C(=O)c1ccccc1,3.42 µM (active),inactive,inactive,inactive,inactive,inactive,,inactive,,inactive,7.65 µM (active),inactive,17.1 µM (active),inactive,inactive,inactive,inactive,inactive,inactive,inactive
CC(C)OC(=O)Cc1ccccc1,inactive,inactive,inactive,,inactive,inactive,inactive,inactive,inactive,inactive,inactive,inactive,inactive,inactive,inactive,inactive,inactive,inactive,inactive,
FC(Cl)(Cl)C(F)(Cl)Cl,inactive,inactive,inactive,,inactive,inactive,inactive,inactive,inactive,inactive,inactive,,inactive,inactive,inactive,,inactive,,inactive,
Nc1cccc2ccccc12,inactive,inactive,inactive,inactive,,inactive,inactive,inactive,inactive,inactive,inactive,27.5 µM (active) and 27.3 µM (active),inactive,inactive,inactive,inactive,inactive,inactive,inactive,inactive
O=C(Cc1ccccc1)OCCc1ccccc1,inactive,inactive,inactive,,inactive,inactive,inactive,inactive,inactive,inactive,inactive,inactive,inactive,inactive,inactive,inactive,inactive,inactive,inactive,
C=CCOCC1CO1 (stereo not drawn),inactive,inactive,inactive,,inactive,inactive,inactive,inactive,inactive,inactive,inactive,inactive,inactive,inactive,inactive,inactive,inactive,inactive,inactive,inactive
Clc1ccc2ccccc2c1,inactive,inactive,inactive,inactive,inactive,inactive,,inactive,inactive,inactive,inactive,inactive,inactive,inactive,inactive,inactive,inactive,inactive,inactive,inactive

Compound,Potency [1],Potency [2],Potency [3],Potency [4],Potency [5],Potency [6],Potency [7],Potency [8],Potency [9],Potency [10],Potency [11],Potency [12],Potency [13],Potency [14],Potency [15],Potency [16],Potency [17],Potency [18],Potency [19],Potency [20]
CCCCC(CC)CO[N+](=O)[O-] (stereo not drawn),inactive,inactive,inactive,,inactive,inactive,inactive,inactive,inactive,inactive,inactive,inactive,inactive,inactive,inactive,inactive,inactive,inactive,,inactive
CC(C)(C)NCC(O)c1ccccc1Cl (stereo not drawn),inactive,inactive,inactive,,inactive,inactive,inactive,inactive,inactive,inactive,inactive,inactive,inactive,inactive,inactive,inactive,inactive,inactive,inactive,inactive
CCCC[N+]1(C)[C@@H]2CC(OC(=O)[C@H](CO)c3ccccc3)C[C@H]1[C@@H]1O[C@@H]12 (stereo partly drawn),inactive,inactive,inactive,,inactive,inactive,inactive,inactive,inactive,inactive,inactive,inactive,inactive,inactive,inactive,inactive,inactive,inactive,inactive,inactive
CCC1(CC)C(=O)NC(=O)NC1=O,inactive,inactive,inactive,,inactive,inactive,inactive,inactive,inactive,inactive,inactive,inactive,inactive,inactive,inactive,inactive,inactive,inactive,,inactive
Nc1ccc2c(c1)Cc1ccccc1-2,inactive,inactive,inactive,inactive,inactive,,4.3 µM (active),,inactive,inactive,inactive,68.2 µM (active),inactive,inactive,inactive,inactive,inactive,inactive,,
c1ccc2c(c1)sc1ccccc12,inactive,inactive,inactive,,inactive,inactive,inactive,inactive,inactive,inactive,inactive,inactive,inactive,,inactive,inactive,inactive,inactive,,inactive
C[N+](C)(C)CC1CO1 (stereo not drawn),inactive,inactive,inactive,,inactive,inactive,inactive,inactive,inactive,inactive,inactive,inactive,inactive,inactive,inactive,inactive,inactive,inactive,inactive,inactive
C#C[C@]1(O)CC[C@H]2[C@@H]3CCC4=CC(=O)CCC4=C3C=C[C@@]21CC,inactive,23.7 µM (active),inactive,,inactive,0.213 µM [inconclusive] (active),0.0422 µM (active),23.7 µM (active),inactive,inactive,inactive,inactive,inactive,inactive,inactive,inactive,inactive,,,
CC(C)(c1ccccc1)c1cc(-n2nc3ccccc3n2)c(O)c(C(C)(C)c2ccccc2)c1,inactive,inactive,inactive,,inactive,inactive,inactive,inactive,inactive,inactive,inactive,inactive,inactive,,inactive,inactive,inactive,inactive,inactive,
COC1CC(=C(c2cccs2)c2cccs2)C[N+](C)(C)C1 (stereo not drawn),inactive,inactive,inactive,inactive,inactive,inactive,,inactive,inactive,inactive,inactive,inactive,inactive,inactive,inactive,inactive,inactive,inactive,inactive,
COc1cc(CC(C)N)c(OC)cc1Br (stereo not drawn),35.5 µM (active) and 23.7 µM (active),35.5 µM (active) and 23.7 µM (active),inactive,,inactive,inactive,inactive,inactive,inactive,inactive,inactive,inactive,inactive,inactive,inactive,inactive,inactive,inactive,,
CCOP(=S)(OCC)SCSc1cc(Cl)ccc1Cl,inactive,inactive,inactive,inactive,inactive,inactive,,inactive,inactive,inactive,inactive,inactive,inactive,inactive,inactive,inactive,inactive,inactive,inactive,
CCN(C(C)=O)c1cccc(-c2ccnc3c(C#N)cnn23)c1,inactive,inactive,inactive,,inactive,inactive,inactive,inactive,inactive,inactive,inactive,inactive,inactive,inactive,inactive,inactive,inactive,inactive,inactive,
CCCBr,inactive,inactive,inactive,,inactive,inactive,inactive,inactive,inactive,inactive,inactive,inactive,inactive,inactive,inactive,inactive,inactive,inactive,inactive,
C1CCNCC1,inactive,inactive,inactive,inactive,inactive,,,inactive,inactive,inactive,inactive,inactive,inactive,inactive,inactive,inactive,inactive,inactive,inactive,inactive
